Measurements reported in PubChem BioAssay AID1159580 (chemical genetic matrix, 2015).
Several values for one entry are separate records, joined by “and”; a condition that tells them apart may be missing. Equal entries are not always repeated. Out of some 5,500 compounds screened, about 2,000 (36%) were called active. About 18% were inconclusive and are not listed. Rule as the data show it: active = normalized growth mostly below about 0.91 (no sharp cut-off); inconclusive = no clear call, values can overlap the other calls; inactive = mostly above about 0.92. This is one part of the list.

Assay: chemical genetic growth profiling, strain panel (AID 1159580);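 also: tested at 20 µM; growth read once vehicle control cultures reached saturation at 30 °C; 1 = growth at the plate median or of vehicle wells; lower values mean less growth of the strain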
Conditions: S. cerevisiae deletion strains, growth OD

Measured: normalized growth

C[C@]12CCC3c4ccc(O)cc4CCC3C1CC[C@@H]2OC(=O)CCC1CCCC1 (some centres undefined)
inactive: locus YAL021C, strain ccr4, stronger effect = lower value 1.03 | locus YAL026C, strain drs2, stronger effect = lower value 0.997 | locus YAL030W, strain snc1, stronger effect = lower value 1.01 | locus YBL061C, strain skt5, stronger effect = lower value 1 | locus YBR009C, strain hhf1, stronger effect = lower value 1 | locus YBR021W, strain FUR4, stronger effect = lower value 1.02 | locus YBR023C, strain chs3, stronger effect = lower value 1.03 | locus YBR171W, strain sec66, stronger effect = lower value 1.02 | locus YBR229C, strain ROT2, stronger effect = lower value 0.961 | locus YBR231C, strain swc5, stronger effect = lower value 0.98 | locus YBR279W, strain paf1, stronger effect = lower value 1 | locus YCL011C, strain gbp2, stronger effect = lower value 1.02 | locus YCL016C, strain dcc1, stronger effect = lower value 1.03 | locus YCL029C, strain bik1, stronger effect = lower value 1 | locus YCL061C, strain MRC1, stronger effect = lower value 1.01 | locus YCL069W, strain vba3, stronger effect = lower value 1.01 | locus YCR088W, strain abp1, stronger effect = lower value 1.01 | locus YDL005C, strain med2, stronger effect = lower value 1.01 | locus YDL035C, strain GPR1, stronger effect = lower value 0.959 | locus YDL040C, strain nat1, stronger effect = lower value 0.997 | locus YDL074C, strain BRE1, stronger effect = lower value 0.97 | locus YDL101C, strain DUN1, stronger effect = lower value 0.985 | locus YDL185W, strain tfp1, stronger effect = lower value 0.975 | locus YDL192W, strain arf1, stronger effect = lower value 1 | locus YDR001C, strain nth1, stronger effect = lower value 1 | locus YDR069C, strain doa4, stronger effect = lower value 0.989 | locus YDR101C, strain arx1, stronger effect = lower value 0.959 | locus YDR137W, strain rgp1, stronger effect = lower value 1.03 | locus YDR150W, strain NUM1, stronger effect = lower value 0.985 | locus YDR159W, strain sac3, stronger effect = lower value 0.982 | locus YDR162C, strain NBP2, stronger effect = lower value 0.944 | locus YDR195W, strain ref2 1 | locus YDR297W, strain sur2, stronger effect = lower value 1.01 | locus YDR318W, strain mcm21, stronger effect = lower value 1 | locus YDR334W, strain swr1, stronger effect = lower value 1.01 | locus YDR335W, strain msn5, stronger effect = lower value 1.02 | locus YDR388W, stronger effect = lower value 0.991 | locus YDR392W, strain spt3, stronger effect = lower value 0.944 | locus YDR502C, strain sam2, stronger effect = lower value 0.994 | locus YEL003W, strain gim4, stronger effect = lower value 0.988 | locus YEL037C, strain rad23, stronger effect = lower value 0.992 | locus YEL061C, strain CIN8 (second series), stronger effect = lower value 1.01 | locus YEL061C, strain CIN8, stronger effect = lower value 0.989 | locus YER015W, strain faa2, stronger effect = lower value 1 | locus YER016W, strain bim1, stronger effect = lower value 1.01 | locus YER110C, stronger effect = lower value 1.01 | locus YER111C, strain swi4, stronger effect = lower value 1.01 | locus YER155C, strain BEM2 (second series), stronger effect = lower value 1.01 | locus YER155C, strain BEM2, stronger effect = lower value 1 | locus YER167W, strain BCK2, stronger effect = lower value 1.01 | locus YFR010W, strain ubp6, stronger effect = lower value 1.01 | locus YGL078C, strain dbp3, stronger effect = lower value 0.998 | locus YGL086W, strain mad1, stronger effect = lower value 0.994 | locus YGL167C, strain pmr1, stronger effect = lower value 1.01 | locus YGL173C, strain kem1, stronger effect = lower value 1.02 | locus YGL227W, strain vid30, stronger effect = lower value 1.03 | locus YGL240W, strain doc1, stronger effect = lower value 1.05 | locus YGL248W, strain PDE1, stronger effect = lower value 0.99 | locus YGL253W, strain hxk2, stronger effect = lower value 1.01 | locus YGR135W, strain pre9, stronger effect = lower value 1.07 | locus YGR229C, strain SMI1, stronger effect = lower value 0.982 | locus YGR252W, strain gcn5, stronger effect = lower value 1.16 | locus YHR013C, strain ard1, stronger effect = lower value 1.03 | locus YHR027C, strain rpn1, stronger effect = lower value 0.995 | locus YHR030C, strain SLT2, stronger effect = lower value 0.99 and 1.03 | locus YHR079C, strain IRE1 (second series), stronger effect = lower value 0.996 | locus YHR079C, strain IRE1, stronger effect = lower value 1.04 | locus YHR094C, strain hxt1, stronger effect = lower value 0.997 | locus YHR129C, strain ARP1, stronger effect = lower value 0.992 | locus YHR142W, strain chs7, stronger effect = lower value 1.05 | locus YHR200W, strain rpn10, stronger effect = lower value 0.998 | locus YIL066C, strain RNR3, stronger effect = lower value 0.977 | locus YIL073C, strain SPO22, stronger effect = lower value 0.989 | locus YIL125W, strain kgd1, stronger effect = lower value 0.989 | locus YIR030C, strain dcg1, stronger effect = lower value 1.01 | locus YJL092W, strain hpr5, stronger effect = lower value 1.01 | locus YJL095W, strain BCK1 (second series), stronger effect = lower value 1.01 | locus YJL095W, strain BCK1, stronger effect = lower value 1.01 | locus YJL115W, strain asf1, stronger effect = lower value 1.01 | locus YJL129C, strain trk1, stronger effect = lower value 1.03 | locus YJL134W, strain LCB3, stronger effect = lower value 0.979 | locus YJL154C, strain vps35, stronger effect = lower value 1.01 | locus YJL164C, strain tpk1, stronger effect = lower value 0.996 | locus YJL166W, strain qcr8, stronger effect = lower value 1.02 | locus YJL168C, strain set2, stronger effect = lower value 0.995 | locus YJL187C, strain SWE1 (second series), stronger effect = lower value 0.976 | locus YJL187C, strain SWE1, stronger effect = lower value 1.01 | locus YJR043C, strain POL32, stronger effect = lower value 0.967 | locus YJR066W, strain TOR1, stronger effect = lower value 0.929
